Compound activity: PubChem, several laboratories
HSF1 inh = HSF1 inhibitors in luciferase reporter cells, primary screen, cell-based, NIH3T3, luminescence; NIH3T3-HGL HSE-luciferase, MG132-induced, luminescence 8 h; active compounds read low; activity change, negative = inhibition, % at 7.5 µM (by protocol); actives 0.77% (n = 300,000);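 active means more than half of replicate wells show activity change below -50%, luminescence cut by over half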;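 further: luciferase reports HSF-1 transcriptional activity via heat shock element; 0% = median of DMSO wells and -100% = zero luminescence signal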
TLR9-MyD88 block = inhibitors of TLR9-MyD88 association in cells, primary screen, cell-based, CHO, BLA complementation, fluorescence. CCF4 FRET ratio. inhibition, % at 4.98 µM. actives 0.21% (n = 340,000). AID 504734, 2011;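 active means inhibition above the mean over all tested compounds plus 3 SD, cut at about 21% in these data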;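 further: 0% = DMSO only wells and 100% = clavulanate BLA inhibitor control wells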
HSF1 activator = HSF-1 activators, primary screen, NIH3T3-HGL cells, MG132 stress, luminescence, single point. NIH3T3-HGL HSF-1 luciferase reporter, 8 h; 100% = twice DMSO control signal. activation, % at 9 µM. actives 1.7% (n = 300,000). AID 504408, 2011;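 active means mean replicate activation of at least 50% with a set share of replicates each reaching 50%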;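 further: 0% = median of the neutral control wells and 100% = twice that signal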
NOD2-RIPK2 inh = NOD2-RIPK2 binding disruptors in cells, primary screen, fluorescence, CHO cells, BLA complementation; Receptor-interacting serine/threonine-protein kinase 2 (Homo sapiens), O43353; CCF4 ratio; inhibition, % at 4.98 µM; actives 0.38% (n = 360,000); AID 624267, 2012; in the data active means inhibition above about 21%;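 further: 0% = vehicle only and 100% = reference blocker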
TLR4-MyD88 BLA = inhibitors of TLR4-MyD88 association in cells, primary screen, cell-based, HeLa CL3-4, BLA complementation, FRET ratio; HeLa CL3-4 TLR4/MyD88 BLA complementation; inhibition, % at 8.4 µM; actives 0.18% (n = 200,000); in the data active means inhibition above about 25%;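 further: 0% = vehicle and 100% = reference inhibitor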
The depositor's hits bear a star; nt = no result given. Sampled rows, rich in hits. Any-hit rate of the full collection: about 2.4%.

SMILES	HSF1 inh	TLR9-MyD88 block	HSF1 activator	NOD2-RIPK2 inh	TLR4-MyD88 BLA
C#CCOCCOCCOCCNc1nc(N2CCN(C(=O)CCCCCCCCCCNC(=O)[C@H](CCCCN)n3cc(C)nn3)CC2)nc(N2CCN(C(=O)CCCCCCCCCCNC(=O)[C@@H]([C@H](C)O)n3cc(C)nn3)CC2)n1	nt	0	nt	7	nt
CC(=O)Nc1ccc(NC(=O)C(C)OC(=O)CN2C(=O)C3CCCCC3C2=O)cc1 (centres undefined)	nt	5	nt	-4	nt
CC1(C)CC(=O)c2cnc(N3CCc4ccccc4C3)nc2C1	42	-3	55*	-11	2
COc1cc(NC(=O)CCS(=O)(=O)c2ccc3c(c2)oc(=O)n3C)cc(OC)c1OC	-7	12	-3	-7	nt
CCCCN(C(=O)COC(=O)C1(c2ccccc2)CC1)c1c(N)n(CCC)c(=O)[nH]c1=O	nt	12	nt	0	nt
C[C@@H](C(=O)Nc1ccc2c(c1)OCCO2)n1c(=O)[nH]c2ccccc2c1=O	-77*	8	-81	-10	nt
COc1ccc(CCNC(=O)CSc2ccc(-c3ccco3)nn2)cc1	-69*	7	-76	2	-11
Cc1ccc(NC(=O)N2CCC(c3ccccc3)C2)cc1C (centres undefined)	38	-5	62*	2	19
CC1(C(=O)Nc2cnc3ccccc3c2)CCN1CCOc1ccccc1 (centres undefined)	nt	nt	nt	2	nt
C/C=C1\COC(C(=O)NCc2ccncc2)(C(F)(F)F)C=C1C=C1CCCCC1 (centres undefined)	31	0	63*	-2	nt
C#CCOCCOCCOCCNc1nc(N2CCN(C(=O)CCCCCCCCCCNC(=O)[C@H](CCCCN)n3cc(C[C@@H](C)CC)nn3)CC2)nc(N2CCN(C(=O)CCCCCCCCCCNC(=O)[C@@H]([C@H](C)O)n3cc(C)nn3)CC2)n1	nt	15	nt	35*	nt
CCCc1cc(=O)[nH]c(SCC(=O)NCC2COc3ccccc3O2)n1 (centres undefined)	nt	0	nt	-7	nt
CCN(CC)S(=O)(=O)c1cccc(-c2nnc(SCC(N)=O)n2CCc2ccccc2)c1	-60*	-2	-65	-6	-2
Cc1cccc(S(=O)(=O)NC(=O)C2(C)CCN2C(=O)CC2CCCCC2)c1 (centres undefined)	nt	nt	nt	0	nt
CC1CC(OCC(O)CN2CCOCC2)CC(C)(C)C1 (centres undefined)	-1	0	-6	1	-12
C(=C/c1ccnc2nc(SC/C=C/c3ccccc3)nn12)/c1ccccc1	61	3	101*	-8	4
Cc1nc(N2CCN(S(=O)(=O)c3ccc(Br)cc3)CC2)c2c(C)c(C)sc2n1	10	3	2	-10	-7
Cc1cccc(-c2cc3nc(C)cc(C)n3n2)c1	33	-5	60*	-11	-4
Cc1cccc(C)c1OCC(=O)N/N=C/C=C/c1ccco1	63	1	81*	-9	-5
Cc1ccc(Nc2c(N)c(=O)oc3ccccc23)cc1	98	0	161*	5	-10
O=C1C2CCCN2c2ccc(S(=O)(=O)N3CCOCC3)cc2N1Cc1cccc(C(F)(F)F)c1 (centres undefined)	-85*	nt	-88	nt	-6
Cc1sc(NC(=O)c2ccco2)c(CN2CCN(Cc3ccccc3)CC2)c1C	27	-6	44	-1	6
O=C(O)c1cccc(N/N=C/c2ccc(OC(F)(F)F)cc2)c1	-56*	10	-59	-5	nt
O=C(Cc1ccc2c(c1)CCCC2)Nc1ccc2ccccc2c1	13	-11	57*	-5	3
COc1cc(CNc2ccc3[nH]c(=O)[nH]c3c2)ccc1OCc1ccc(Cl)cc1	58	-7	83*	5	nt
SMILES	HSF1 inh	TLR9-MyD88 block	HSF1 activator	NOD2-RIPK2 inh	TLR4-MyD88 BLA
Cc1cccc(NC(=O)CSc2cc(C)c(C#N)c3nc4ccccc4n23)c1	268	6	417*	12	nt
Cc1oc(=O)c(NC(=O)c2ccc(Cl)cc2)cc1C(=O)c1ccccc1	49	1	83*	0	5
C[C@@H]1CN([C@@H](C)CO)C(=O)CCCn2nncc2CO[C@H]1CN(C)S(=O)(=O)c1cn(C)cn1	nt	-7	nt	1	nt
COc1cccc(-c2nc(=S)c3c(n2Cc2ccco2)CCCC3)c1	114	6	124*	-10	1
Clc1ccc(SCc2csc(N3CCOCC3)n2)cc1	36	3	72*	1	nt
CC(C)(C)OC(=O)C[C@H]1C/C=C\C[C@H](CC(=O)NCCO)C(=O)N2CCC[C@@H]2COC1=O	nt	-14	nt	-7	nt
COc1ccc(C2=NCCn3nc4cc([N+](=O)[O-])ccc4c32)cc1	-66*	-3	-74	-4	nt
CC(C)C(C)N(Cc1cccc(C(=O)O)c1)C(=O)c1ccc2ccccc2n1 (centres undefined)	-3	nt	7	-1	nt
COc1ccccc1-n1c(-c2ccccc2)c[nH]c1=S	29	2	24	-4	-7
